The source of these data is PMC7862700, “An all-to-all approach to the identification of sequence-specific readers for epigenetic DNA modifications on cytosine”.

What all share (test): DAPPL (digital affinity profiling via proximity ligation, sequencing); 10 mM Tris-HCl pH 7.5, 50 mM NaCl, 1 mM DTT, 4% glycerol, room temperature, 30 min; GST-TFs on glutathione beads, 16-mer random dsDNA library, 0.1% formaldehyde crosslink after washing; high values mean tight binding
What all share (settings): protein: recombinant; tags: N-terminal GST; dsDNA, one strand shown

In one test the target is T1, ERF (Homo sapiens, UniProt P50548 1-548).
T1 sequence: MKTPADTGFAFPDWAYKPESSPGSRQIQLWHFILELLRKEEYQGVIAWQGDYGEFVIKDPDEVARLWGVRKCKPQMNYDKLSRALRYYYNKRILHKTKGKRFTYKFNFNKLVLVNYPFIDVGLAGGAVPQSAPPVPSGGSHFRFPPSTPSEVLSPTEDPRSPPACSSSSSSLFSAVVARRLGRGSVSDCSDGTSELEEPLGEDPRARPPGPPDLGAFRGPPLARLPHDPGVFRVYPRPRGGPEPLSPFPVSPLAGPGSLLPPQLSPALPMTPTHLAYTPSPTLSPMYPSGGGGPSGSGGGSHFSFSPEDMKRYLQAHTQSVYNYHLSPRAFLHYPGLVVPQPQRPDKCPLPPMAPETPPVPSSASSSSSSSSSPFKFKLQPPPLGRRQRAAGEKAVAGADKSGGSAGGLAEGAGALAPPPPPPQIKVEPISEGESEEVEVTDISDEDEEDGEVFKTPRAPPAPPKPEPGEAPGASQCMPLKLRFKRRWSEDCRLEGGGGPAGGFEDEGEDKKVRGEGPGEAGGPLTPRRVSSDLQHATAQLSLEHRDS
Summed up: (§1)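 Sequencing on an Illumina NextSeq500 followed washing, crosslinking with 0.1% formaldehyde, proximity ligation (BsaI/T4 ligase, 1 h, 37 °C) and PCR amplification of pools that had been incubated for 30 min at room temperature with 200 nmole of a random double-stranded 16-mer DNA library in Tris/NaCl/DTT/glycerol buffer. Each pool held DNA-barcoded human transcription factors, expressed in yeast as GST fusions and captured on glutathione beads, plus a tag-only sample. Binding signal is a hexamer's read frequency for a factor divided by its frequency in the tag-only sample.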

The target of the next test is T2, ETV3L (Homo sapiens, UniProt Q6ZN32 1-361).
T2 sequence: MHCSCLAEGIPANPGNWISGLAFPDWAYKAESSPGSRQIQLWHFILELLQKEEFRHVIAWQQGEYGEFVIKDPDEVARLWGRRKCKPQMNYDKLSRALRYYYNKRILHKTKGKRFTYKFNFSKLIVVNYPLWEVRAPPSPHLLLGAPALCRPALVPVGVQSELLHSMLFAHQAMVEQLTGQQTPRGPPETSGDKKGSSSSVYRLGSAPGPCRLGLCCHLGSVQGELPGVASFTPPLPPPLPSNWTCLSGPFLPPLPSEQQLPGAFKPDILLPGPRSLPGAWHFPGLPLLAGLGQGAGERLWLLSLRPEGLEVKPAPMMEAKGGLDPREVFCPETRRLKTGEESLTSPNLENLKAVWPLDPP
The method in brief:
as §1

The target of another test is T3, ETS2 (Homo sapiens, UniProt P15036 1-469).
T3 sequence: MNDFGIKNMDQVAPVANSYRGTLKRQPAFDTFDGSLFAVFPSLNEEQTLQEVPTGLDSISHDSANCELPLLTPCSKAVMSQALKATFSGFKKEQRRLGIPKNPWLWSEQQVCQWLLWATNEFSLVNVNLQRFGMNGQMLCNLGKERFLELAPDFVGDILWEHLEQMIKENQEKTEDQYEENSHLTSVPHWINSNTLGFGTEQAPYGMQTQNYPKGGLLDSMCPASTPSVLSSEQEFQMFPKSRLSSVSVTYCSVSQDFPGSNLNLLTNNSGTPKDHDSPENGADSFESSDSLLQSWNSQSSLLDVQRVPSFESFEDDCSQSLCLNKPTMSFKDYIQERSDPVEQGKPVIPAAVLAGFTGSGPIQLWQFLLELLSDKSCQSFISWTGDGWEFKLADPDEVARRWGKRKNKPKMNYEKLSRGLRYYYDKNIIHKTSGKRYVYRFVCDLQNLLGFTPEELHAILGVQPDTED
The method in brief: as §1

For a further test, the target named is T4, SPDEF (Homo sapiens, UniProt O95238 1-335).
T4 sequence: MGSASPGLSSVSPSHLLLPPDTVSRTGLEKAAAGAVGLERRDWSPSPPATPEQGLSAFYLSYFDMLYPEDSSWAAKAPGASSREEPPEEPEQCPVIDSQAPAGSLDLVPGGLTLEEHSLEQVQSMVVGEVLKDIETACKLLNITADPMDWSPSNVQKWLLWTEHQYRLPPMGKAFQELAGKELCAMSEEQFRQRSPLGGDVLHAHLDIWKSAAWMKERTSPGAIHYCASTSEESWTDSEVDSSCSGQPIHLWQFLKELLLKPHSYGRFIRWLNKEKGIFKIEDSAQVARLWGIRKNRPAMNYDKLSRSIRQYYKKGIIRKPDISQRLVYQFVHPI
Summed up: as §1

The next test concerns the target T5, ETV7 (Homo sapiens, UniProt Q9Y603 1-341).
T5 sequence: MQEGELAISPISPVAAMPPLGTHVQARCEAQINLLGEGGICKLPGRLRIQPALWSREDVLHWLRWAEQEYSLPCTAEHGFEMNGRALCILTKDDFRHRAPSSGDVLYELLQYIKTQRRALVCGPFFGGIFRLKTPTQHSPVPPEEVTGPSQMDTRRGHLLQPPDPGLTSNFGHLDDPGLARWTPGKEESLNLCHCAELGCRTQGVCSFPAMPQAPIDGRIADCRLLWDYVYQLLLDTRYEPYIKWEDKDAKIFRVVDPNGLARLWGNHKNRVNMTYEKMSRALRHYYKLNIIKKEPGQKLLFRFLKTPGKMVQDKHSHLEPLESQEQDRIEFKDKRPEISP
The method in brief:
as §1

In the next test the target is T6, ELF5 (Homo sapiens, UniProt Q9UKW6-2 1-255).
T6 sequence: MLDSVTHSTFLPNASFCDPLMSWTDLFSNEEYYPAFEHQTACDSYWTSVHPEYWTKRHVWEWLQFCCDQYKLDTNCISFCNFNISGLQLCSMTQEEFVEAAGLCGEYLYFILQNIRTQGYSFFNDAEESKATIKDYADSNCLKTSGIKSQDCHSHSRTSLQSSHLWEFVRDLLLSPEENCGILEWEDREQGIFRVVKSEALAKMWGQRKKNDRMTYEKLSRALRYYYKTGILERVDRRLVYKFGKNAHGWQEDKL
Summed up: as §1

Another test has as its target T7, ETV3 (Homo sapiens, UniProt P41162-2 1-143).
T7 sequence: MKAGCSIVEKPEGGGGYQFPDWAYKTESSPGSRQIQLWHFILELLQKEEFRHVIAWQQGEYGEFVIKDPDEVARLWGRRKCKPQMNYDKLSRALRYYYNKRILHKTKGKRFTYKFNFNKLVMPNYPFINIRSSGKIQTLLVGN
Summed up:
as §1

In another test the target is ETV6 (Homo sapiens, UniProt P41212 1-452). The method in brief: as §1
Chain of ETV6 (P41212 whole entry): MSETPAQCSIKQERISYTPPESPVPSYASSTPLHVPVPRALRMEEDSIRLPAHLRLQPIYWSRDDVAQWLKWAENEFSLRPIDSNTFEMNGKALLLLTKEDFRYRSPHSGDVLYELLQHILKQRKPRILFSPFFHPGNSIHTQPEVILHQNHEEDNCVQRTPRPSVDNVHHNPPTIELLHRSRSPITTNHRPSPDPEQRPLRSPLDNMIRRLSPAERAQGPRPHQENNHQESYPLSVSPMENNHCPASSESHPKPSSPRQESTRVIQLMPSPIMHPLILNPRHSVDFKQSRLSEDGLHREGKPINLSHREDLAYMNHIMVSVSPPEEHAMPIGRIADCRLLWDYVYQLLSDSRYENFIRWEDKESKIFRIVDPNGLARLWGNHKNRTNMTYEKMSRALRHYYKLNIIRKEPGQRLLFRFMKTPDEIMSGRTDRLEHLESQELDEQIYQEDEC

Regarding TGACCT, the binding signal in the test with ERF is 1.66 fold enrichment (6-mer frequency, TF over GST control); with ETV3L, 1.83 fold enrichment (6-mer frequency, TF over GST control); with ETS2 it was 1.72 fold enrichment (6-mer frequency, TF over GST control); in the test with SPDEF, 1.74 fold enrichment (6-mer frequency, TF over GST control); with ETV7, 1.75 fold enrichment (6-mer frequency, TF over GST control); with ELF5, 1.73 fold enrichment (6-mer frequency, TF over GST control). Also, the binding signal was 1.59 fold enrichment (6-mer frequency, TF over GST control) in the test with ETV3 and 1.66 fold enrichment (6-mer frequency, TF over GST control) with ETV6.
For TGTTCG, the binding signal with ERF was 1.2 fold enrichment (6-mer frequency, TF over GST control); in the test with ETV3L, 1.01 fold enrichment (6-mer frequency, TF over GST control); with ETS2, 1.15 fold enrichment (6-mer frequency, TF over GST control); with SPDEF it was 1.03 fold enrichment (6-mer frequency, TF over GST control); with ETV7, 1.15 fold enrichment (6-mer frequency, TF over GST control); in the test with ELF5, 1.03 fold enrichment (6-mer frequency, TF over GST control). Also, the binding signal with ETV3 is 1.01 fold enrichment (6-mer frequency, TF over GST control).
Take CAACTA: the binding signal in the test with ERF was 1.24 fold enrichment (6-mer frequency, TF over GST control); in the test with ETV3L, 1.29 fold enrichment (6-mer frequency, TF over GST control); with ETS2, 1.3 fold enrichment (6-mer frequency, TF over GST control); with SPDEF, 1.32 fold enrichment (6-mer frequency, TF over GST control); with ETV7, 1.24 fold enrichment (6-mer frequency, TF over GST control); with ELF5, 1.26 fold enrichment (6-mer frequency, TF over GST control). For the same sequence, the binding signal with ETV3 was 1.2 fold enrichment (6-mer frequency, TF over GST control); with ETV6, 1.25 fold enrichment (6-mer frequency, TF over GST control).
For TTCACC, the binding signal with ERF was 1.41 fold enrichment (6-mer frequency, TF over GST control); with ETV3L, 1.32 fold enrichment (6-mer frequency, TF over GST control); with ETS2, 1.35 fold enrichment (6-mer frequency, TF over GST control); in the test with SPDEF, 1.32 fold enrichment (6-mer frequency, TF over GST control); with ETV7, 1.3 fold enrichment (6-mer frequency, TF over GST control); with ELF5 it was 1.32 fold enrichment (6-mer frequency, TF over GST control). Further, the binding signal was 1.48 fold enrichment (6-mer frequency, TF over GST control) with ETV3 and 1.35 fold enrichment (6-mer frequency, TF over GST control) with ETV6.
For the sequence CCGCCA, the binding signal with ERF is 1.36 fold enrichment (6-mer frequency, TF over GST control); with ETV3L, 1.33 fold enrichment (6-mer frequency, TF over GST control); in the test with ETS2 it was 1.22 fold enrichment (6-mer frequency, TF over GST control); with SPDEF, 1.29 fold enrichment (6-mer frequency, TF over GST control); in the test with ETV7, 1.26 fold enrichment (6-mer frequency, TF over GST control); with ELF5, 1.47 fold enrichment (6-mer frequency, TF over GST control). In addition, the binding signal with ETV3 was 1.43 fold enrichment (6-mer frequency, TF over GST control); with ETV6, 1.26 fold enrichment (6-mer frequency, TF over GST control).
GGTACT: the binding signal with ERF was 1.38 fold enrichment (6-mer frequency, TF over GST control); with ETV3L, 1.3 fold enrichment (6-mer frequency, TF over GST control); with ETS2 it was 1.31 fold enrichment (6-mer frequency, TF over GST control); with SPDEF, 1.31 fold enrichment (6-mer frequency, TF over GST control); in the test with ETV7, 1.2 fold enrichment (6-mer frequency, TF over GST control); with ELF5 it was 1.28 fold enrichment (6-mer frequency, TF over GST control). Also, the binding signal was 1.24 fold enrichment (6-mer frequency, TF over GST control) with ETV3 and 1.16 fold enrichment (6-mer frequency, TF over GST control) with ETV6.
With TCTCAT, the binding signal is 1.26 fold enrichment (6-mer frequency, TF over GST control) with ERF; 1.32 fold enrichment (6-mer frequency, TF over GST control) in the test with ETV3L; 1.26 fold enrichment (6-mer frequency, TF over GST control) with ETS2; 1.33 fold enrichment (6-mer frequency, TF over GST control) with SPDEF; 1.11 fold enrichment (6-mer frequency, TF over GST control) with ETV7; 1.24 fold enrichment (6-mer frequency, TF over GST control) in the test with ELF5. The binding signal in the test with ETV3 was 1.37 fold enrichment (6-mer frequency, TF over GST control); with ETV6 it was 1.14 fold enrichment (6-mer frequency, TF over GST control).
With CCGTCC, the binding signal with ERF was 1.51 fold enrichment (6-mer frequency, TF over GST control); in the test with ETV3L it was 1.38 fold enrichment (6-mer frequency, TF over GST control); with ETS2, 1.38 fold enrichment (6-mer frequency, TF over GST control); with SPDEF it was 1.55 fold enrichment (6-mer frequency, TF over GST control); with ETV7, 1.27 fold enrichment (6-mer frequency, TF over GST control); with ELF5, 1.36 fold enrichment (6-mer frequency, TF over GST control). Moreover, the binding signal with ETV3 was 1.51 fold enrichment (6-mer frequency, TF over GST control); with ETV6 it was 1.29 fold enrichment (6-mer frequency, TF over GST control).
In the case of TCGCGC, the binding signal with ERF is 1.12 fold enrichment (6-mer frequency, TF over GST control); with ETV3L, 1.02 fold enrichment (6-mer frequency, TF over GST control); with ETS2, 1.12 fold enrichment (6-mer frequency, TF over GST control); with SPDEF, 1.14 fold enrichment (6-mer frequency, TF over GST control); in the test with ETV7, 1.23 fold enrichment (6-mer frequency, TF over GST control); with ELF5, 1.03 fold enrichment (6-mer frequency, TF over GST control).
